Laboratory results from the supplement of paper PMC8728848.
Shown is part of a subset that was picked to be rich in the strongest signals.

Legend:
Assay in all cases: glycan array binding signal (z-score within array); higher = stronger binding
Conditions in all cases: glycan notation: IUPAC condensed, linker removed
[1] = target: Fuc(a1-2)Gal(b1-3)[Fuc(a1-4)]GlcNAc
Outline: (§1)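 The Consortium for Functional Glycomics database supplied 3228 glycan arrays, of which those lacking an available protein sequence were dropped. The binding signal, a within-array Z-score, was averaged across arrays of the same protein sequence and across linkers. Negative scores can be read as non-binding.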

[2] = target: Fuc(a1-2)Gal6S(b1-3)GlcNAc6S
Outline: as §1

[3] = target: Fuc(a1-2)[Gal(a1-3)]Gal(b1-3)GlcNAc
Outline: as §1

[4] = target: Fuc(a1-2)[Gal(a1-3)]Gal(b1-3)GlcNAc(b1-2)Man(a1-3)[Fuc(a1-2)[Gal(a1-3)]Gal(b1-3)GlcNAc(b1-2)Man(a1-6)]Man(b1-4)GlcNAc(b1-4)GlcNAc
Outline: as §1

[5] = target: Fuc(a1-3)[Gal(b1-4)]Glc6S
Outline: as §1

[6] = target: Fuc(a1-3)[Gal(b1-4)]GlcNAc(b1-3)Gal(b1-4)[Fuc(a1-3)]GlcNAc
Outline: as §1

[7] = target: Fuc(a1-3)[Gal(b1-4)]GlcNAc6S
Outline: as §1

[8] = target: Gal(a1-3)Fuc(a1-2)Gal(b1-4)GlcNAc(b1-3)[Gal(a1-3)Fuc(a1-2)Gal(b1-4)GlcNAc(b1-6)]GalNAc
Outline: as §1

[9] = target: Gal(a1-3)Gal(b1-3)GlcNAc
Outline: as §1

[10] = target: Gal(b1-3)GalNAc
Outline: as §1

[11] = target: Gal(b1-3)GalNAc(a1-3)[Fuc(a1-2)]Gal(b1-4)Glc
Outline: as §1

[12] = target: Gal(b1-3)GlcNAc(b1-2)Man
Outline: as §1

[13] = target: Gal(b1-3)[Fuc(a1-4)]GlcNAc(b1-2)Man(a1-3)[Gal(b1-3)[Fuc(a1-4)]GlcNAc(b1-2)Man(a1-6)]Man(b1-4)GlcNAc(b1-4)[Fuc(a1-6)]GlcNAc
Outline: as §1

[14] = target: Gal(b1-3)[Neu5Ac(a2-6)]GalNAc
Outline: as §1

[15] = target: Gal(b1-4)Glc6S
Outline: as §1

[16] = target: Gal(b1-4)GlcNAc(b1-3)Gal(b1-4)GlcNAc(b1-2)[Gal(b1-4)GlcNAc(b1-3)Gal(b1-4)GlcNAc(b1-6)]Man(a1-6)[Gal(b1-4)GlcNAc(b1-3)Gal(b1-4)GlcNAc(b1-2)Man(a1-3)]Man(b1-4)GlcNAc(b1-4)GlcNAc
Outline: as §1

[17] = target: Gal(b1-4)GlcNAc(b1-3)Gal(b1-4)GlcNAc(b1-3)Gal(b1-4)GlcNAc(b1-3)Gal(b1-4)GlcNAc(b1-2)Man(a1-3)[Gal(b1-4)GlcNAc(b1-3)Gal(b1-4)GlcNAc(b1-3)Gal(b1-4)GlcNAc(b1-3)Gal(b1-4)GlcNAc(b1-2)Man(a1-6)]Man(b1-4)GlcNAc(b1-4)[Fuc(a1-6)]GlcNAc
Outline: as §1

[18] = target: Gal(b1-4)GlcNAc(b1-3)Gal(b1-4)GlcNAc(b1-3)GalNAc
Outline: as §1

[19] = target: Gal(b1-4)GlcNAc(b1-6)Gal(b1-4)GlcNAc
Outline: as §1

[20] = target: Gal3S(b1-3)[Fuc(a1-4)]GlcNAc
Outline: as §1

[21] = target: Gal3S6S(b1-4)GlcNAc6S
Outline: as §1

[22] = target: Gal6P(b1-4)GlcNAc
Outline: as §1

[23] = target: Gal6S(b1-4)Glc6S
Outline: as §1

[24] = target: GalNAc(b1-4)GlcNAc6S
Outline: as §1

[25] = target: Glc(a1-4)Glc(a1-4)Glc(a1-4)Glc
Outline: as §1

[26] = target: GlcNAc(b1-2)Gal(b1-3)GalNAc
Outline: as §1

[27] = target: GlcNAc(b1-2)Man(a1-3)[GlcNAc(b1-2)Man(a1-6)]Man(b1-4)GlcNAc(b1-4)[Fuc(a1-6)]GlcNAc
Outline: as §1

[28] = target: GlcNAc(b1-2)[GlcNAc(b1-6)]Man(a1-6)[GlcNAc(b1-2)Man(a1-3)]Man(b1-4)GlcNAc(b1-4)GlcNAc
Outline: as §1

[29] = target: GlcNAc(b1-3)Gal(b1-4)GlcNAc(b1-3)Gal(b1-4)GlcNAc(b1-3)GalNAc
Outline: as §1

[30] = target: GlcNAc(b1-3)[GlcNAc(b1-4)][GlcNAc(b1-6)]GlcNAc
Outline: as §1

B1: CaSRK1 (Capsicum annuum) (protein)
chain: MALCKIFPFAFILLSCSCYLISGQRFDYPTANLSTTWINSVSAPHSIDYTDGSRIRAILLRGTFGPRYACGFYCNGNCESYLFAIFIVQTNSASQITSPAIGFPQVVWSANRNNPVKINSTLQLTAEGDLVLRDADGTLAWSTNTAGKSVAGLSLTDEGNLALFDSKNATVWQSFDHPTDALVPGQKLVPGMKLTASVSRTNWTAGGLFALSAIDNGLVAFVESNPPQKYFEASVGGSNTSGGSNYVKYLNGSLTLFTHSADTTELILISITPASSAQYMKLESNGHLKVYEWTSRGWREVDDLLTGFRGECNYPTVCGRYGICTMGQCSCPTSSSSRTYFRPIDVRRPSLGCSEVTKLTCQNTKKHSPLEVEDVDYFAFKAGISDTDLNTCKRACLEKCSCKAAFFRSGLNSSRTRGDCYLPTEIFSIMNNEKDRTRYDSVAFIKVQV
In the case of B1, the “glycan array binding signal (z-score)” value [1] is reported as -0.523, the “glycan array binding signal (z-score)” value [2] is reported as 2.31 and the “glycan array binding signal (z-score)” value [3] is reported as 2.37. The “glycan array binding signal (z-score)” value [4] was -0.546, the “glycan array binding signal (z-score)” value [5] was -0.056 and the “glycan array binding signal (z-score)” value [6] was 0.387. The “glycan array binding signal (z-score)” value [7] was 0.606, the “glycan array binding signal (z-score)” value [8] was 3.39 and the “glycan array binding signal (z-score)” value [9] was 3.11. The “glycan array binding signal (z-score)” value [10] was -0.395, the “glycan array binding signal (z-score)” value [11] was 0.178 and the “glycan array binding signal (z-score)” value [12] was 5.29. For the same binder, the “glycan array binding signal (z-score)” value [13] was -0.295, the “glycan array binding signal (z-score)” value [14] was -0.368 and the “glycan array binding signal (z-score)” value [15] was -0.386. The “glycan array binding signal (z-score)” value [16] was 3.63, the “glycan array binding signal (z-score)” value [17] was 0.677 and the “glycan array binding signal (z-score)” value [18] was 2.85. For the same binder, the “glycan array binding signal (z-score)” value [19] was 0.04, the “glycan array binding signal (z-score)” value [20] was -0.07 and the “glycan array binding signal (z-score)” value [21] was 2.4. For the same binder, the “glycan array binding signal (z-score)” value [22] was -0.342, the “glycan array binding signal (z-score)” value [23] was 0.802 and the “glycan array binding signal (z-score)” value [24] was 0.352. The “glycan array binding signal (z-score)” value [25] was 0.933, the “glycan array binding signal (z-score)” value [26] was -0.097 and the “glycan array binding signal (z-score)” value [27] was -0.143. The “glycan array binding signal (z-score)” value [28] was -0.46, the “glycan array binding signal (z-score)” value [29] was -0.477 and the “glycan array binding signal (z-score)” value [30] was -0.34.
